A selection: hits, their analogues and other compounds. The true share with any hit is near 7.8%.
Tau filament bind: qHTS Assay for Tau Filament Binding | Microtubule-associated protein tau (Homo sapiens), P10636 | recombinant tau filaments, thioflavin S fluorescence, 15 h; filaments grown with octadecylsulfate alongside compound | Potency, µM (doses to about 57.1 µM), inactives show top-dose activity change, negative = inhibition | actives 2% (n = 71,000) | AID 596, 2007;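 also: % is scaled to controls: 0 for no effect and ±100 for the full control effect; actives lower thioflavin S fluorescence by blocking filaments or displacing dye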
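His-tagged recombinant human tau (exons 2, 3, 10; 1 uM final) fibrillized with 30 uM sodium octadecylsulfate, 15 h at 37 C, in pH 7.4 HEPES buffer with 10 uM thioflavine S and 5 mM DTT. Reduced ThS fluorescence (450/510 nm) marks activity.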
Bst PK mod: Pyruvate Kinase | purified pyruvate kinase, luminescence ATP production; ribose 5-phosphate activator present at AC10 | Potency, µM | actives 1.2% (n = 51,000); in the data active = potency below about 11 µM; inconclusive = mostly about 12 µM to 25 µM;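 the screen sought inhibitors and activators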;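 also: scaled between full activation by ribose 5 phosphate and full inhibition by luteolin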
15-hLO inh: qHTS Assay for Inhibitors of 15-hLO (15-human lipoxygenase). Potency, µM (titrated, usually from 57.1 µM), for inactives: at the top dose activity change, negative = inhibition, usual class: inhibitors. Polyunsaturated fatty acid lipoxygenase ALOX15 (Homo sapiens), P16050. purified 15hLO-1, xylenol orange hydroperoxide absorbance. actives 1.4% (n = 74,000); also: % is scaled to controls: 0 for no effect and ±100 for the full control effect; nearly all actives have a fitted effect of over 55% in size
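Purified human 15hLO-1 (40 nM) in 25 mM Hepes pH 7.5, 0.01% Triton X-100, preincubated 15 min RT with compound, then 50 uM arachidonic acid for 6 min. Hydroperoxide read by ferrous/xylenol orange, 30 min; 573/405 nm absorbance ratio gave progress.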
HEK293 cAMP ctrl: qHTS Assay for Agonists of the Thyroid Stimulating Hormone Receptor: Activators of Intracellular cAMP Concentrations in Parental HEK 293. AID 938, 2007. actives 2.5% (n = 73,000). Potency, µM (top dose mostly 57.1 µM), for the others: top-dose activation, most hits filed as activators. parental HEK293 CNG cAMP sensor, membrane potential fluorescence; also: % of control where 0% means no effect; nearly all actives have a fitted effect of over 55% in size
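Parental HEK 293 cells stably expressing a modified CNG channel (no TSHR) report cAMP rise as membrane depolarization. Membrane potential dye with 100 uM RO 20-1724 was loaded for 60 min at room temperature, then compound added for 30 min; fluorescence read at 590 nm.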
TSHR agonist: qHTS Assay for Agonists of the Thyroid Stimulating Hormone Receptor | HEK293-CNG-TSHR cells (CNG channel as cAMP sensor), membrane potential dye, cAMP | Potency, µM (doses to about 57.1 µM), for inactives: at the top dose activation, actives largely listed as activators | actives 0.48% (n = 73,000); active = well fitted activation curve with a large enough effect in the main read-out, with a control signal flat, not every such curve was filed as active; inconclusive = small, poorly fitted or top-dose-only effect, or a change in a side signal; inactive = no such curve, though single readings can be large or run the other way; % of control where 0% means no effect;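 also: the control signal comes from parental cells without the receptor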
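HEK 293 cells stably expressing TSHR and a modified CNG channel, with CNG-only parental cells as counterscreen, were preloaded 60 min at room temperature with membrane potential dye containing 100 uM RO 20-1724. Compound exposure was 30 min, and depolarization was read as fluorescence at 590 nm.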
Luciferase inh: qHTS Assay for Inhibitors of Firefly Luciferase. Potency, µM (highest dose often 57.1 µM), without a hit: top-dose activity change, negative = inhibition, most hits filed as inhibitors. Luciferin 4-monooxygenase (Photinus pyralis), P08659. actives 2.2% (n = 72,000). AID 411, 2009. purified firefly luciferase, luminescence, 8 min; also: % is scaled to controls: 0 for no effect and ±100 for the full control effect; nearly all actives have a fitted effect of over 40% in size
Target sequence (P08659 whole entry, looked up): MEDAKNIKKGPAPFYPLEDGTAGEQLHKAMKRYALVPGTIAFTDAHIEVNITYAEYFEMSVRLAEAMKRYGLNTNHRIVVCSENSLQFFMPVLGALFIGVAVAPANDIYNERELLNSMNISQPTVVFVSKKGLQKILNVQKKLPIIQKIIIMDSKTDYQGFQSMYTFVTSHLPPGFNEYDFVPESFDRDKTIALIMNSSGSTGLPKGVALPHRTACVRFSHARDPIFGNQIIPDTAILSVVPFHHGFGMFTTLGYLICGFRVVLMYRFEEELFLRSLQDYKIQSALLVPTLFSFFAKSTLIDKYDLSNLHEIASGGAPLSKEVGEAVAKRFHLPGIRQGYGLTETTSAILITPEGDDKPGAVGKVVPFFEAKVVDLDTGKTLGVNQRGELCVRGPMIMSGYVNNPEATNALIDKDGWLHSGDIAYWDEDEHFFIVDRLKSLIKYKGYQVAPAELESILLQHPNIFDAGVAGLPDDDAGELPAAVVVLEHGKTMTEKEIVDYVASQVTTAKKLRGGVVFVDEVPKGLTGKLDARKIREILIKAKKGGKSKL
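Inhibition of light generation by firefly luciferase from ATP and luciferin was profiled with concentration-response curves per sample, ATP held at 10 uM within the enzyme's linear range. Plates were read by luminescence after an 8-minute ambient incubation.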
Starred values were filed as active, the others as inactive; [ ] = dose if it differs, or a comment. Unless noted, calls follow the shape of the dose curve; as a rule, active = well fitted curve in the direction sought with a large enough effect; inconclusive = small, poorly fitted or top-dose-only effect, or another doubt; inactive = no such curve, though single readings can be large; an effect the other way counts as inactive or inconclusive. Potency is read from the fitted curve at half-maximal effect.

How did Cc1ccc(C(=O)Nc2nc3c(s2)CCCC3)o1 do in these assays?
Tau filament bind: 7.5%; Bst PK mod: >57; 15-hLO inh: -17.3%; HEK293 cAMP ctrl: 4.4%; Luciferase inh: -0.2%

How did COc1ccc(NC2=NC3(CCCCC3)N=C(N)N2)cc1 do in these assays?
Tau filament bind: 14.9%; Bst PK mod: >57; 15-hLO inh: 25.1µM*; HEK293 cAMP ctrl: -4.6%; TSHR agonist: -4.3%; Luciferase inh: -0.9%

Results for Cc1ccc(N2CCN(CCC(=O)O)CC2)cc1 ?
Tau filament bind: 1.0%[11.4 µM]; 15-hLO inh: -1.0%[11.4 µM]; HEK293 cAMP ctrl: 1.4%[11.4 µM]; TSHR agonist: 3.9%[11.4 µM]; Luciferase inh: 1.3%[11.4 µM]

What do the screens show for `COC(=O)[C@@]1(Cc2ccc(OC)cc2)[C@H]2c3cc(C(=O)N(C)C)n(Cc4ccsc4Br)c3C[C@H]2CN1C(=O)c1ccccc1`?
Tau filament bind: 2.7%; HEK293 cAMP ctrl: 6.31µM*; TSHR agonist: inconclusive

How did COC(=O)[C@@]1(Cc2ccccc2)[C@H]2c3cc(C(=O)N4CCCC4)n(Cc4cccc5ccccc45)c3C[C@H]2CN1C(=O)c1ccccc1 do in these assays?
Tau filament bind: 57.2%; HEK293 cAMP ctrl: 1.58µM*; TSHR agonist: inconclusive

Results for CCOC(=O)C1CCN(C(=O)C2CC(=O)N(c3ccc(C)cc3)C2)CC1 (stereo not drawn) ?
Tau filament bind: -12.3%; Bst PK mod: >57; 15-hLO inh: 3.4%; HEK293 cAMP ctrl: 10.9%; TSHR agonist: 3.2%; Luciferase inh: -2.9%

What do the screens show for `O=C(NCC1CC1)[C@@H]1C[C@H]1[C@@H](NP(=O)(c1ccccc1)c1ccccc1)c1ccccc1`?
Tau filament bind: -1.4%; HEK293 cAMP ctrl: 12.6µM*; TSHR agonist: inconclusive

How did CC(C)(C)c1ccc(OCc2nc(-c3ccccn3)no2)c(Br)c1 do in these assays?
Tau filament bind: 21.6%; 15-hLO inh: -3.8%; HEK293 cAMP ctrl: inconclusive; TSHR agonist: inconclusive; Luciferase inh: inconclusive

Results for CC1=C/C(=C\c2ccc3c(c2)OCO3)C(=O)S1 ?
Tau filament bind: 25.1µM*; Bst PK mod: >57; 15-hLO inh: inconclusive; HEK293 cAMP ctrl: inconclusive; TSHR agonist: inconclusive; Luciferase inh: -14.2%

Results for Nc1ncnc2c1ncn2[C@@H]1O[C@@H](COP(=O)(O)OP(=O)(O)OP(=O)(O)OP(=O)(O)OC[C@@H]2O[C@@H](n3cnc4c(N)ncnc43)[C@@H](O)[C@H]2O)[C@H](O)[C@@H]1O ?
Tau filament bind: -2.9%; 15-hLO inh: -18.7%; HEK293 cAMP ctrl: 3.2%; TSHR agonist: 21.7%; Luciferase inh: 2.1%

How did Clc1ccc(OCc2nc(-c3ccncc3)no2)c(Cl)c1 do in these assays?
Tau filament bind: -4.6%; Bst PK mod: inactive; 15-hLO inh: -1.0%; HEK293 cAMP ctrl: 25.1µM*; TSHR agonist: inconclusive; Luciferase inh: 15.8µM*

Results for Cc1ccccc1S(=O)(=O)Cc1ccc(C(=O)NCc2cccnc2)o1 ?
Tau filament bind: 9.6%; Bst PK mod: >57; 15-hLO inh: 12.1%; HEK293 cAMP ctrl: inconclusive; TSHR agonist: inconclusive; Luciferase inh: -1.1%

How did Cc1ccc(-c2nc3ncccc3o2)cc1NC(=O)c1cc2ccccc2o1 do in these assays?
Tau filament bind: 213.6%[11.4 µM]; 15-hLO inh: 6.6%[11.4 µM]; HEK293 cAMP ctrl: inconclusive; TSHR agonist: inconclusive; Luciferase inh: -1.1%

Results for O=C1C2=C(Nc3ccccc3SC2c2ccco2)c2ccccc21 (stereo not drawn) ?
Tau filament bind: 3.98µM*; 15-hLO inh: inconclusive; HEK293 cAMP ctrl: -23.1%; TSHR agonist: 2µM*; Luciferase inh: -3.8%

What do the screens show for `CC1(C(=O)NCc2cc(F)cc(C(F)(F)F)c2)C=CC2(CCCCC2)N1C(=O)c1ccccc1` (stereo not drawn)?
Tau filament bind: -9.3%; 15-hLO inh: 5.0%; HEK293 cAMP ctrl: 17.1%; TSHR agonist: 15.2%

Results for O=C(O)c1c[nH]c2cc(OCc3ccccc3)ccc2c1=O ?
Tau filament bind: 1.4%[11.4 µM]; 15-hLO inh: -28.2%[11.4 µM]; HEK293 cAMP ctrl: 6.6%[11.4 µM]; TSHR agonist: 6.7%[11.4 µM]; Luciferase inh: 2.9%[11.4 µM]
